Laboratory results from PubChem BioAssay.
Calls of active or inactive are those of the source.

Tests used:
[1] = compound effects on differentiated 3T3-L1 adipocyte viability – cell-based, 3T3-L1 adipocytes, calcein-AM fluorescence, 48 h, basal, profiling panel (AID 1163); settings: 3T3-L1 adipocytes viability, higher = more signal
[2] = compound effects on hepatocellular carcinoma cell viability – HepG2, calcein-AM fluorescence, 48 h, basal, profiling panel (AID 1164); settings: higher = more signal
[3] = compound effects on multiple myeloma cell viability – MM1S, calcein-AM fluorescence, 48 h, basal, profiling panel (AID 1165); settings: higher = more signal;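 further: viability of MM1S multiple myeloma cells under basal unstimulated conditions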
[4] = calcein-AM signal in unstimulated myeloma cells – cell-based, calcein-AM fluorescence, 48 h, PK04 Diversity Set, profiling panel (AID 1166); settings: RPMI8226 myeloma viability, higher = more signal;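 further: cells grown under basal conditions without added stimulus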
[5] = JC-1 mitochondrial signal, unstimulated HepG2 cells – cell-based, JC-1 fluorescence, 24 h, 100 nL compound, profiling panel (AID 1167); settings: HepG2 mitochondrial potential, higher = more signal
[6] = JC-1 mitochondrial signal, unstimulated adipocytes – cell-based, JC-1 fluorescence, 3T3-L1 adipocytes, 24 h, 100 nL compound, profiling panel (AID 1168); settings: JC-1 mitochondrial fluorescence, higher = more signal, called active from +8 up or from −8 down
[7] = JC-1 mitochondrial signal, unstimulated myeloma cells – cell-based, JC-1 fluorescence, RPMI8226, 24 h, 100 nL compound, profiling panel (AID 1169); settings: JC-1 mitochondrial potential fluorescence, higher = more signal
[8] = JC-1 mitochondrial signal, unstimulated MM1S myeloma – cell-based, JC-1 fluorescence, 24 h, 100 nL compound, profiling panel (AID 1170); settings: MM1S mitochondrial potential, higher = more signal
[9] = resazurin metabolic signal in A549 cells – cell-based, resazurin fluorescence, 24 h, PK04 Diversity Set, profiling panel (AID 1171); settings: A549 viability, higher = more signal, called active from +8 up or from −8 down
[10] = resazurin metabolic signal in HepG2 cells – cell-based, resazurin fluorescence, 24 h, PK04 Diversity Set, profiling panel (AID 1172); settings: HepG2 viability, higher = more signal
[11] = budding yeast growth changes without added modifier – OD600, strain BY4716, 24 h, basal condition, primary screen (AID 1173); settings: S. cerevisiae BY4716 growth, OD600, 24 h; higher = more signal, called active from +8 up or from −8 down
[12] = viability profiling in MM1S myeloma cells – cell-based, resazurin fluorescence, basal, 24 h, PK04 Diversity Set, profiling panel (AID 1174); settings: higher = more signal, called active from +8 up or from −8 down
[13] = target: Dihydroorotate dehydrogenase (quinone), mitochondrial (Plasmodium falciparum (isolate 3D7)) (UniProt Q08210); test: inhibition of P. falciparum DHODH – biochemical, C-terminal His tag, absorbance 600 nm, primary screen (AID 1175); settings: PfDHODH enzyme, DCIP absorbance 600 nm; higher = more signal, called active from +8 up or from −8 down;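 further: recombinant parasite enzyme with a five histidine tag at its C terminus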
Chain of Dihydroorotate dehydrogenase (quinone), mitochondrial (Plasmodium falciparum (isolate 3D7)) (Q08210 whole entry, looked up): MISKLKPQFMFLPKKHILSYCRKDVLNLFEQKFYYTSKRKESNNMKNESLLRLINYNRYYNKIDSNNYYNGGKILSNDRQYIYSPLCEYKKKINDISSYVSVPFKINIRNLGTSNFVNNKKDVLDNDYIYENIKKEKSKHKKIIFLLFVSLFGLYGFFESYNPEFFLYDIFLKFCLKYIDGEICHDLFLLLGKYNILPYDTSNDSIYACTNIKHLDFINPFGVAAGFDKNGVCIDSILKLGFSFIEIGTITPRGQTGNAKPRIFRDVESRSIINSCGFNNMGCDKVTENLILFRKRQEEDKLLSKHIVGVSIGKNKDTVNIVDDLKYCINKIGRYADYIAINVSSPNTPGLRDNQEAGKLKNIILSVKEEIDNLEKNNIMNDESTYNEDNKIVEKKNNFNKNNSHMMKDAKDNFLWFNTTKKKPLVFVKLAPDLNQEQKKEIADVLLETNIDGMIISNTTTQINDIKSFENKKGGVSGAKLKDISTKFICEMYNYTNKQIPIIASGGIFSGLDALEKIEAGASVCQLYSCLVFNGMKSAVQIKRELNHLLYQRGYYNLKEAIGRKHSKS

[14] = growth modulation of vineyard yeast isolate – strain RM11-1a, OD600, basal, 24 h, primary screen (AID 1177);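 further: cultures grown under basal conditions with no added stressor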; settings: S. cerevisiae RM11-1a growth, OD600, 24 h; higher = more signal, called active from +8 up or from −8 down
[15] = growth of efflux-deficient E. coli DRC39 – strain DRC39, OD650, 24 h, E. coli filamentation inducers, primary screen (AID 1178);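 further: growth measured as culture turbidity by optical density at 650 nm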; settings: E. coli DRC39 acrAB, higher = more signal, called active from +8 up or from −8 down
[16] = growth of efflux-deficient E. coli DRC39 – strain DRC39, OD650, 48 h, E. coli filamentation inducers, primary screen (AID 1179);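 further: screen aims at cell division blockers that make cells filament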; settings: E. coli DRC39 delta-acrAB growth, higher = more signal, called active from +8 up or from −8 down
[17] = viability profiling in RPMI8226 myeloma cells – cell-based, resazurin fluorescence, basal, 24 h, PK04 Diversity Set, profiling panel (AID 1180); settings: higher = more signal;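 further: RPMI8826 multiple myeloma cell line at 5000 cells per well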
[18] = target: E3 ubiquitin-protein ligase XIAP (Homo sapiens) (UniProt P98170); test: small molecules binding XIAP protein – biophysical, small-molecule microarray, fluorescence 635 nm, primary screen (AID 1181); settings: higher = more signal;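 further: score merges 667 nm emission and signal to noise over triplicate slides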
Chain of E3 ubiquitin-protein ligase XIAP (Homo sapiens) (P98170 whole entry, looked up, the tested form may be a part): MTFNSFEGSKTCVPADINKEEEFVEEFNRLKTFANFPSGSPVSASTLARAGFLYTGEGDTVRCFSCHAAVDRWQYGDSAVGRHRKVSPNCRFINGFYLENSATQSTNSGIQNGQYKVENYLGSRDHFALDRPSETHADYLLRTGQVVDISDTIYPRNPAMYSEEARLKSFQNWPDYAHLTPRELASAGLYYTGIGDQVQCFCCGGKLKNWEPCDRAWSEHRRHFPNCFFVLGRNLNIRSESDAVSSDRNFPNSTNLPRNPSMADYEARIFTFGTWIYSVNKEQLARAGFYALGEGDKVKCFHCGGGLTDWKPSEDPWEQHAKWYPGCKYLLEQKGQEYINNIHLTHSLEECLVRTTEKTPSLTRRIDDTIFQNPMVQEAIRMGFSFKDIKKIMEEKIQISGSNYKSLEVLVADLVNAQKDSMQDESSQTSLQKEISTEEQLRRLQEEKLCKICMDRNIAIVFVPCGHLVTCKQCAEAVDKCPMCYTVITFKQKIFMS

[19] = test system: XIP peptide (Xip251-270) binding; test: XIP fragment 251-270 binding compounds – biochemical, small-molecule microarray, fluorescence 635/667 nm, 0.1 µg/mL protein, primary screen (AID 1182); settings: fluorescent protein binding, 635 nm, higher = more signal, called active from +8 up or from −8 down
XIP peptide (Xip251-270) = test: compounds binding XIP fragment 251-270 – biochemical, small-molecule microarray, fluorescence 635/667 nm, 0.5 µg/mL protein, primary screen (AID 1183); settings: fluorescence 635 nm, higher = more signal

Row | SMILES | z-score [1] | z-score [2] | z-score [3] | z-score [4] | z-score [5] | z-score [6] | z-score [7] | z-score [8] | z-score [9] | z-score [10] | z-score [11] | z-score [12] | composite z-score [13] | z-score [14] | z-score [15] | z-score [16] | z-score [17] | composite z-score [18] | composite z-score [19] | composite z-score (XIP peptide (Xip251-270))
1 | C=CCNC(=O)[C@@H]1[C@H]2C(=O)O[C@H](c3ccccc3)[C@H](c3ccccc3)N2[C@H](c2ccc(O)cc2)[C@@]12C(=O)N(C(=O)OCCOC)c1ccc(C#Cc3ccc(OC)cc3)cc12 | 1.24 | 0.216 | -1.58 | -2.52 | -0.914 | 3.45 (inactive) | -0.351 | 0.0591 | 0.834 (inactive) | -0.35 | -0.468 (inactive) | 0.699 (inactive) | 0.21 (inactive) | 0.964 (inactive) | 0.236 (inactive) | 0.83 (inactive) | 0.804 | 0.14 | 0.688 (inactive) | 0.656
2 | COC(=O)c1c2oc(c1C(=O)OC)C(=O)N[C@@H](C(C)C)Cn1nncc1C1(CCCCC1)NC(=O)N[C@H](CO)CC2 | -0.5 | 0.619 | 0.276 | -0.161 | 1.58 | 0.994 (inactive) | 0.144 | 1.08 | 2.11 (inactive) | 2.17 | -3.46 (inactive) | 1.4 (inactive) | 0.62 (inactive) | -0.989 (inactive) | 2.61 (inactive) | 2.18 (inactive) | 0.928 | 0.0623 | -0.503 (inactive) | -0.985
3 | COCCOC(=O)N1C(=O)[C@@]2(c3cc(C#CCNC(N)=O)ccc31)[C@H](c1ccccc1OCCO)N1[C@H](c3ccccc3)[C@H](c3ccccc3)OC(=O)[C@H]1[C@@H]2C(=O)Nc1nc2ccccc2s1 | 1.32 | -0.272 | -1.56 | 0.501 | -2.92 | 1.04 (inactive) | -1.06 | -1.32 | 0.627 (inactive) | 0.0177 | -0.267 (inactive) | 1.22 (inactive) | -0.183 (inactive) | 1.17 (inactive) | -0.17 (inactive) | 0.599 (inactive) | 1.39 | 0.396 | -0.377 (inactive) | 0.501
4 | O=C1O[C@H](c2ccccc2)[C@H](c2ccccc2)N2[C@H]1[C@@H](C(=O)NC[C@H](O)c1ccccc1)[C@]1(C(=O)Nc3ccc(C#CC4(O)CCCCCC4)cc31)[C@H]2c1ccc(O)cc1 | 1.43 | -0.641 | -0.804 | -1.62 | -1.71 | -0.947 (inactive) | -0.672 | -0.566 | 0.814 (inactive) | 0.82 | -1.55 (inactive) | 0.557 (inactive) | -0.154 (inactive) | -0.49 (inactive) | 0.487 (inactive) | 0.972 (inactive) | 0.327 | -0.141 | 1.05 (inactive) | 0.444
